# Measurements as given in article PMC5515408, “Sequence-specific DNA binding by MYC/MAX to low-affinity non-E-box motifs”.
# The full ranking holds about 5,000 sequences; the median of “log2 normalized fluorescence” is about 0.089, and the highest 2% start at about 0.81. The entries come from a sample that favours the highest values as a whole.
# Target: MYC (p64);MAX (p21), in MYC:MAX (human;human, UniProt P01106-1;P61244-2 1-439;1-151, |)
# Test: protein-binding microarray (anti-MAX antibody); PBM: 15 mM Tris-HCl pH 7.5, 100 mM KCl, 0.075% NP40, 7.5 mM beta-mercaptoethanol, 375 ng/ul BSA, 8 ng/ul poly(dA-dT):(dA-dT), 550 ng complex, 60 min, room tempe; high values mean tight binding
# Conditions: protein: recombinant;recombinant; tags: 6xHis;6xHis; copies: 1;1; label: 3' end of printed strand (linker) attached to glass slide; dsDNA, one strand shown
# Outline: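 For each of ~5000 unique double-stranded 12-nt sequences, spotted in triplicate on a custom Agilent glass array, binding of His-tagged human MYC:MAX or MAX:MAX dimers is reported as log2 normalized fluorescence. The dimers (550 ng, E. coli-expressed) were incubated for 60 min at room temperature in Tris-KCl buffer, pH 7.5, with NP40, BSA and poly(dA-dT) competitor. Detection used anti-MAX and secondary antibodies with a 543 nm scan.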
# MYC (p64);MAX (p21), in MYC:MAX, sequence (P01106 16-454, chain 1 of 2): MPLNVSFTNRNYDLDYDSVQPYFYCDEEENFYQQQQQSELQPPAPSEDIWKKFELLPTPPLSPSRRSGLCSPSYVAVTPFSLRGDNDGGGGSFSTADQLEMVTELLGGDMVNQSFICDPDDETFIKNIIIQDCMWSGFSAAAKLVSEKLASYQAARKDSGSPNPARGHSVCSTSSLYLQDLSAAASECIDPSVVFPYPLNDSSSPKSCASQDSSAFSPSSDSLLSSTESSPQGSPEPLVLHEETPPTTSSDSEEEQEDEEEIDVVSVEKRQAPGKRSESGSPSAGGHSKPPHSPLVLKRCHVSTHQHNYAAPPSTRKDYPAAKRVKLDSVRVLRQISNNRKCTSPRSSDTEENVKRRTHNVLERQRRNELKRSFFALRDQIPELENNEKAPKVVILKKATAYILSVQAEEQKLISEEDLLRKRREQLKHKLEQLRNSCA
# MYC (p64);MAX (p21), in MYC:MAX, sequence (P61244 other isoform, or with tags, fused parts or gaps |, chain 2 of 2): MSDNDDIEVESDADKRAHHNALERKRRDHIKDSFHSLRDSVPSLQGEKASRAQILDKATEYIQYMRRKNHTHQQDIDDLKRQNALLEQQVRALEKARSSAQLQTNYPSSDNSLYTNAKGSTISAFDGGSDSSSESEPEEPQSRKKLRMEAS
row,Sequence,binding signal
1,CCGGCTGAGCATGCGTATTAATAGCTAAGATTACTATATCGACG,0.461 log2 normalized fluorescence
2,CCGGCTGGGGCGTGGTATTAATAGCTAAGATTACTATATCGACG,0.471 log2 normalized fluorescence
3,CCGGCTGACCAAGTGTATTAATAGCTAAGATTACTATATCGACG,0.214 log2 normalized fluorescence
4,CCGGCTGACACGTGTGCTTAATAGCTAAGATTACTATATCGACG,0.818 log2 normalized fluorescence
5,CCGGCTGACACGTTGCATTAATAGCTAAGATTACTATATCGACG,0.792 log2 normalized fluorescence
6,CCGGCTGACACGTGGGTTTAATAGCTAAGATTACTATATCGACG,0.725 log2 normalized fluorescence
7,CCGGCTGACACGTGGCGTTAATAGCTAAGATTACTATATCGACG,0.519 log2 normalized fluorescence
8,CCGGCTGAAGAGGGGTATTAATAGCTAAGATTACTATATCGACG,0.288 log2 normalized fluorescence
9,CCGGCTGAAGACCTGTATTAATAGCTAAGATTACTATATCGACG,0.0334 log2 normalized fluorescence
10,CCGGCGAGCACGTGGTATTAATAGCTAAGATTACTATATCGACG,0.525 log2 normalized fluorescence
11,CCGGCTGACTGTGAGTATTAATAGCTAAGATTACTATATCGACG,0.00564 log2 normalized fluorescence
12,CCGGCAGCCACGTTGTATTAATAGCTAAGATTACTATATCGACG,0.643 log2 normalized fluorescence
13,CCGGCTTACATGTGGTATTAATAGCTAAGATTACTATATCGACG,0.625 log2 normalized fluorescence
14,CCGGCTGACCACATGTATTAATAGCTAAGATTACTATATCGACG,0.581 log2 normalized fluorescence
15,CCGGCTGCCACGTGTTATTAATAGCTAAGATTACTATATCGACG,0.969 log2 normalized fluorescence
16,CCGGCTCTCACGTGGTCTTAATAGCTAAGATTACTATATCGACG,0.836 log2 normalized fluorescence
17,CCGGCTGACACATGGTTTTAATAGCTAAGATTACTATATCGACG,0.817 log2 normalized fluorescence
18,CCGGCTGACAGTCGGTATTAATAGCTAAGATTACTATATCGACG,0.0326 log2 normalized fluorescence
19,CCGGCTGATCGCTTGTATTAATAGCTAAGATTACTATATCGACG,-0.00084 log2 normalized fluorescence
20,CCGGCTGAACCTCAGTATTAATAGCTAAGATTACTATATCGACG,0.265 log2 normalized fluorescence
21,CCGGCTGACACGTGGACTTAATAGCTAAGATTACTATATCGACG,0.734 log2 normalized fluorescence
22,CCGGCGGACACGTGCTATTAATAGCTAAGATTACTATATCGACG,0.839 log2 normalized fluorescence

row,Sequence,binding signal
1,CCGGCTGAACACGTGTATTAATAGCTAAGATTACTATATCGACG,0.823 log2 normalized fluorescence
2,CCGGCTGAAACATCGTATTAATAGCTAAGATTACTATATCGACG,0.226 log2 normalized fluorescence
3,CCGGCTGAGACCTGCTATTAATAGCTAAGATTACTATATCGACG,-0.0388 log2 normalized fluorescence
4,CCGGCCCGCACGTGGTATTAATAGCTAAGATTACTATATCGACG,0.749 log2 normalized fluorescence
5,CCGGCTGACACGTGAGGTTAATAGCTAAGATTACTATATCGACG,0.702 log2 normalized fluorescence
6,CCGGCTGACACGTGATGTTAATAGCTAAGATTACTATATCGACG,0.851 log2 normalized fluorescence
7,CCGGCTGAACGCTAGTATTAATAGCTAAGATTACTATATCGACG,0.178 log2 normalized fluorescence
8,CCGGCTGACGTTTTGTATTAATAGCTAAGATTACTATATCGACG,-0.0354 log2 normalized fluorescence
9,CCGGCTGATAAGGTGTATTAATAGCTAAGATTACTATATCGACG,0.0319 log2 normalized fluorescence
10,CCGGCTGACACGTGGGATTAATAGCTAAGATTACTATATCGACG,0.669 log2 normalized fluorescence
11,CCGGCTGACACGTGCAGTTAATAGCTAAGATTACTATATCGACG,0.746 log2 normalized fluorescence
12,CCGGCTGAAAGGGGGTATTAATAGCTAAGATTACTATATCGACG,0.83 log2 normalized fluorescence
13,CCGGCTGAATCAGAGTATTAATAGCTAAGATTACTATATCGACG,0.0753 log2 normalized fluorescence
14,CCGGCTGAGTACGGGTATTAATAGCTAAGATTACTATATCGACG,-0.0173 log2 normalized fluorescence
15,CCGGCTGACCCTTGATATTAATAGCTAAGATTACTATATCGACG,0.0562 log2 normalized fluorescence
16,CCGGCTGACACGTAGAGTTAATAGCTAAGATTACTATATCGACG,0.293 log2 normalized fluorescence
17,CCGGCTGATACAGTGTATTAATAGCTAAGATTACTATATCGACG,0.0568 log2 normalized fluorescence
18,CCGGCTCACACGTCGTATTAATAGCTAAGATTACTATATCGACG,0.506 log2 normalized fluorescence
19,CCGGCCATCACGTGGTATTAATAGCTAAGATTACTATATCGACG,0.764 log2 normalized fluorescence
20,CCGGCTGATACGTGGTCTTAATAGCTAAGATTACTATATCGACG,0.408 log2 normalized fluorescence
21,CCGGCCCACACGTGGTATTAATAGCTAAGATTACTATATCGACG,0.945 log2 normalized fluorescence
22,CCGGCGAACACGTGGTATTAATAGCTAAGATTACTATATCGACG,0.76 log2 normalized fluorescence

row,Sequence,binding signal
1,CCGGCTGAAGGGGGGTATTAATAGCTAAGATTACTATATCGACG,0.855 log2 normalized fluorescence
2,CCGGCTGATGATGCGTATTAATAGCTAAGATTACTATATCGACG,0.112 log2 normalized fluorescence
3,CCGGCTGAGTCCGCGTATTAATAGCTAAGATTACTATATCGACG,0.0725 log2 normalized fluorescence
4,CCGGCTGATGTTCTGTATTAATAGCTAAGATTACTATATCGACG,0.261 log2 normalized fluorescence
5,CCGGCTGTCACGTGGAATTAATAGCTAAGATTACTATATCGACG,0.766 log2 normalized fluorescence
6,CCGGCTAACACGCGGTCTTAATAGCTAAGATTACTATATCGACG,0.739 log2 normalized fluorescence
7,CCGGCTGACGGACAGTATTAATAGCTAAGATTACTATATCGACG,0.124 log2 normalized fluorescence
8,CCGGCTGACCGCGGGTATTAATAGCTAAGATTACTATATCGACG,0.33 log2 normalized fluorescence
9,CCGGCTGACACGCGCTATTAATAGCTAAGATTACTATATCGACG,0.811 log2 normalized fluorescence
10,CCGGCTGACACGTGTTGTTAATAGCTAAGATTACTATATCGACG,0.83 log2 normalized fluorescence
11,CCGGCAGGCACGTGGTATTAATAGCTAAGATTACTATATCGACG,0.815 log2 normalized fluorescence
12,CCGGCTGACACGTGACCTTAATAGCTAAGATTACTATATCGACG,0.633 log2 normalized fluorescence
13,CCGGCTGAGGGCTTGTATTAATAGCTAAGATTACTATATCGACG,0.0447 log2 normalized fluorescence
14,CCGGCAGACACGTGATCTTAATAGCTAAGATTACTATATCGACG,0.751 log2 normalized fluorescence
15,CCGGCAGACACGAGGTATTAATAGCTAAGATTACTATATCGACG,0.93 log2 normalized fluorescence
16,CCGGCGGCCACGTGGTATTAATAGCTAAGATTACTATATCGACG,0.783 log2 normalized fluorescence
17,CCGGCGGGCACGTGGTATTAATAGCTAAGATTACTATATCGACG,0.738 log2 normalized fluorescence
18,CCGGCTGACGGCAGGTATTAATAGCTAAGATTACTATATCGACG,-0.00507 log2 normalized fluorescence
19,CCGGCTGTCACGTGATATTAATAGCTAAGATTACTATATCGACG,0.587 log2 normalized fluorescence
20,CCGGCCTACACGTGGTGTTAATAGCTAAGATTACTATATCGACG,0.779 log2 normalized fluorescence
21,CCGGCCGACACATGGTTTTAATAGCTAAGATTACTATATCGACG,0.635 log2 normalized fluorescence
22,CCGGCTGAAGAGCTGTATTAATAGCTAAGATTACTATATCGACG,0.00393 log2 normalized fluorescence

row,Sequence,binding signal
1,CCGGCTGAGGCAAGGTATTAATAGCTAAGATTACTATATCGACG,0.281 log2 normalized fluorescence
2,CCGGCCGACACGTCGTATTAATAGCTAAGATTACTATATCGACG,0.338 log2 normalized fluorescence
3,CCGGCGGACAGGTGGGATTAATAGCTAAGATTACTATATCGACG,0.375 log2 normalized fluorescence
4,CCGGCTACTACGTGGTATTAATAGCTAAGATTACTATATCGACG,0.34 log2 normalized fluorescence
5,CCGGCTAATACGTGGTGTTAATAGCTAAGATTACTATATCGACG,0.417 log2 normalized fluorescence
6,CCGGCTGACACACGGTCTTAATAGCTAAGATTACTATATCGACG,0.354 log2 normalized fluorescence
7,CCGGCTGAACCAACGTATTAATAGCTAAGATTACTATATCGACG,0.302 log2 normalized fluorescence
8,CCGGCTGACACGTAGCATTAATAGCTAAGATTACTATATCGACG,0.484 log2 normalized fluorescence
9,CCGGCTGACCCCGTGTATTAATAGCTAAGATTACTATATCGACG,0.42 log2 normalized fluorescence
10,CCGGCTGAGCAGCGGTATTAATAGCTAAGATTACTATATCGACG,0.0954 log2 normalized fluorescence
11,CCGGCTGACACGTGGCATTAATAGCTAAGATTACTATATCGACG,0.835 log2 normalized fluorescence
12,CCGGCTGAGGGGAGGTATTAATAGCTAAGATTACTATATCGACG,0.438 log2 normalized fluorescence
13,CCGGCTGACACGTGGAGTTAATAGCTAAGATTACTATATCGACG,0.923 log2 normalized fluorescence
14,CCGGCTAGCACGTGTTTTTAATAGCTAAGATTACTATATCGACG,0.813 log2 normalized fluorescence
15,CCGGCTGAAAGGTCGTATTAATAGCTAAGATTACTATATCGACG,0.0812 log2 normalized fluorescence
16,CCGGCTCACACGCGGTTTTAATAGCTAAGATTACTATATCGACG,0.822 log2 normalized fluorescence
17,CCGGCTGACGCTTTGTATTAATAGCTAAGATTACTATATCGACG,0.148 log2 normalized fluorescence
18,CCGGCATACACGTGGTATTAATAGCTAAGATTACTATATCGACG,0.842 log2 normalized fluorescence
19,CCGGCTGTCACGTGCTATTAATAGCTAAGATTACTATATCGACG,0.591 log2 normalized fluorescence
20,CCGGCTGAACCTACGTATTAATAGCTAAGATTACTATATCGACG,0.131 log2 normalized fluorescence
21,CCGGCTGAAAGGCCGTATTAATAGCTAAGATTACTATATCGACG,0.17 log2 normalized fluorescence
22,CCGGCTGAATTACCGTATTAATAGCTAAGATTACTATATCGACG,0.041 log2 normalized fluorescence

row,Sequence,binding signal
1,CCGGCTGAAACACAGTATTAATAGCTAAGATTACTATATCGACG,0.249 log2 normalized fluorescence
2,CCGGCTGAACGTGTGTATTAATAGCTAAGATTACTATATCGACG,0.493 log2 normalized fluorescence
3,CCGGCTGAGGGTCGGTATTAATAGCTAAGATTACTATATCGACG,0.137 log2 normalized fluorescence
4,CCGGCTTACAAGTGTTATTAATAGCTAAGATTACTATATCGACG,0.479 log2 normalized fluorescence
5,CCGGCTGACAGCAAGTATTAATAGCTAAGATTACTATATCGACG,0.286 log2 normalized fluorescence
6,CCGGCTGACGACAGGTATTAATAGCTAAGATTACTATATCGACG,0.106 log2 normalized fluorescence
7,CCGGCTGACACGTGCGATTAATAGCTAAGATTACTATATCGACG,0.786 log2 normalized fluorescence
8,CCGGCTCACATGTGGTATTAATAGCTAAGATTACTATATCGACG,0.918 log2 normalized fluorescence
9,CCGGCTGAATTCCCGTATTAATAGCTAAGATTACTATATCGACG,0.003 log2 normalized fluorescence
10,CCGGCTGCCACGTGCTTTTAATAGCTAAGATTACTATATCGACG,0.652 log2 normalized fluorescence
11,CCGGCTGAATAATTGTATTAATAGCTAAGATTACTATATCGACG,-0.0392 log2 normalized fluorescence
12,CCGGCTGAGTTCCCGTATTAATAGCTAAGATTACTATATCGACG,0.0824 log2 normalized fluorescence
13,CCGGCTGACACGTGCTATTAATAGCTAAGATTACTATATCGACG,0.869 log2 normalized fluorescence
14,CCGGCAGACACTTGGTATTAATAGCTAAGATTACTATATCGACG,0.421 log2 normalized fluorescence
15,CCGGCTGATCCGCTGTATTAATAGCTAAGATTACTATATCGACG,-0.0182 log2 normalized fluorescence
16,CCGGCTCAGACGTGGTATTAATAGCTAAGATTACTATATCGACG,0.391 log2 normalized fluorescence
17,CCGGCTGACACGTGGTGTTAATAGCTAAGATTACTATATCGACG,0.534 log2 normalized fluorescence
18,CCGGCTGATGGCCTGTATTAATAGCTAAGATTACTATATCGACG,0.18 log2 normalized fluorescence
